Compounds with a hit are over-represented: about 3.3% of the library has one in this group of screens.
CASP6 VEID inh = blocks human caspase-6 cleavage activity. purified caspase-6, Z-VEID-R110 cleavage fluorescence. 350,000 tested, 0.53% active. P55212. inhibition, % at 12.5 µM;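 active means mean inhibition across replicates at least about 35%, with every replicate also reaching that limit, limit read from the data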;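 further: 0% = median of neutral control wells and 100% = no fluorescence left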
GSIS activator = primary screen for activators of insulin secretion dependent on glucose, INS-1E cells, GLuc reporter luminescence; INS-1E GLuc reporter insulin secretion, 2-3 h; activation, % at 16.6 µM; 370,000 tested, 0.61% active;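 active means lowest replicate activation of at least 40%, so every replicate reaches that level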;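 further: 0% = median of neutral control wells and 100% = median of IBMX positive control wells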
ERAP1 HTS inh = inhibitors of human ERAP1 aminopeptidase | Q9NZ08 | recombinant ERAP1, Leu-AMC fluorescence, 60 min | 340,000 tested, 0.15% active | inhibition, % at 10.7 µM | AID 652197;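 active means mean replicate inhibition of at least 30%, or all replicates individually reaching that 30% level; inactive means mean below 30% and not every replicate reaching it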;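 further: 0% = neutral control wells and 100% = L-leucinethiol positive control wells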
SIRT5 inh = blocks human SIRT5 desuccinylation of peptide. Q9NXA8. Purified SirT5, succinyl-peptide AMC, trypsin-coupled fluorescence. inhibition, % at 15 µM. 330,000 tested, 1.1% active; in the data active means inhibition above about 15%
Target sequence (Q9NXA8 whole entry, looked up): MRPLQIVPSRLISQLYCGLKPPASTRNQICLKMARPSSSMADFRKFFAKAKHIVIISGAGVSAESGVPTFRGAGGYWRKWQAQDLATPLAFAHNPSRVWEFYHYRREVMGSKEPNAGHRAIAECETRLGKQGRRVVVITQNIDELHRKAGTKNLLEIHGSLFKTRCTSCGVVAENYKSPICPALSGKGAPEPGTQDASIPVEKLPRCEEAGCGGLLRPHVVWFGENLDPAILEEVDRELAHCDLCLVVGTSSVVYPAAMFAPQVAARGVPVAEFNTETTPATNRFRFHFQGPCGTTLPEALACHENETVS
FGF22 binding = binders of recombinant human FGF22 by thermal shift; 340,000 tested, 1.5% active; activity (Tm shift, normalised), % at 9.99 µM; SYPRO orange fluorescence; percent of sucrose octasulfate shift, DMSO zero; AID 651658;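 active means mean Tm shift, scaled 0 neutral to 100 positive control, at about 1.3% or above, every replicate too, limit read from the data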
* = called active by the depositor.

CCCNC(=O)N1CC2(CCN(Cc3nccs3)CC2)c2c([nH]c3cc(OC)ccc23)[C@H]1CO was read as CASP6 VEID inh -2, GSIS activator -21, ERAP1 HTS inh -3, SIRT5 inh -2 and FGF22 binding 0.
For COc1ccc(S(=O)(=O)N(C)C[C@@H]2Oc3ccc(NC(=O)CCC(F)(F)F)cc3C(=O)N([C@H](C)CO)C[C@H]2C)cc1 the results were CASP6 VEID inh -2, GSIS activator 17, ERAP1 HTS inh 1, SIRT5 inh 34* and FGF22 binding 0.
Screening CCC/C(=C1/c2ccccc2C(=O)N1c1ccccc1)c1c(C)noc1C returned CASP6 VEID inh -2, GSIS activator 15, ERAP1 HTS inh 1 and FGF22 binding 43*.
For COc1ccc2[nH]c(=O)c(CN(CC3CCCO3)C(=S)Nc3ccc(C)cc3)cc2c1 (centres undefined) the results were CASP6 VEID inh 5, GSIS activator -13, ERAP1 HTS inh -1, SIRT5 inh -1 and FGF22 binding 43*.
For C[C@@H]1CN([C@H](C)CO)S(=O)(=O)c2ccc(/C=C/c3ccccc3)cc2O[C@H]1CN(C)C(=O)NC1CCCCC1 the results were CASP6 VEID inh -1, GSIS activator -23, ERAP1 HTS inh 0, SIRT5 inh 25* and FGF22 binding -1.
For COc1ccc2c3c([nH]c2c1)[C@@H](CO)N(CC1CC1)CC31CCN(C(=O)c2ccccc2F)CC1 the results were CASP6 VEID inh 0, GSIS activator 5, ERAP1 HTS inh -5, SIRT5 inh 11 and FGF22 binding -1.
`C[C@@H]1CCCCO[C@H](CN(C)Cc2ccc(C(=O)O)cc2)[C@H](C)CN([C@@H](C)CO)C(=O)c2cc(NC(=O)c3ccncc3)ccc2O1` gave CASP6 VEID inh 1, GSIS activator 6, ERAP1 HTS inh 4, SIRT5 inh 0 and FGF22 binding 0.
`NCCCCCCNC(=O)[C@@H]1C[C@@H]2C(=O)N[C@@H](Cc3ccccc3)C(=O)N2[C@@H]1c1ccc(O)cc1` gave CASP6 VEID inh 2, ERAP1 HTS inh -1, SIRT5 inh -1 and FGF22 binding 0.
For CO[C@H]1CN(C)C(=O)c2cc(NS(=O)(=O)c3cn(C)cn3)ccc2OC[C@H](C)N(Cc2cccc(F)c2)C[C@H]1C the results were CASP6 VEID inh -3, GSIS activator 7, ERAP1 HTS inh 0 and FGF22 binding 0.
For Cc1cccc(OCC(=O)Nc2ccncc2)c1C the results were CASP6 VEID inh 14, ERAP1 HTS inh 1, SIRT5 inh 15* and FGF22 binding 0.
Screening O=C(N/C(=C/c1cccnc1)C(=O)N1CCOCC1)c1ccccc1 returned CASP6 VEID inh 0, GSIS activator 4, ERAP1 HTS inh -5, SIRT5 inh -3 and FGF22 binding 43*.
`COc1ccc(S(=O)(=O)N(C)C[C@H]2Oc3cc(C#CC4CCCC4)ccc3S(=O)(=O)N([C@@H](C)CO)C[C@H]2C)cc1` gave CASP6 VEID inh -2, GSIS activator 1, ERAP1 HTS inh 0, SIRT5 inh 4 and FGF22 binding 0.
COc1ccccc1C/C(N)=N/OC(=O)COc1cc(C)cc(C)c1C was read as CASP6 VEID inh 3, GSIS activator -3, ERAP1 HTS inh -3, SIRT5 inh -3 and FGF22 binding 43*.
C[C@@H]1CN([C@H](C)CO)C(=O)c2c(c3ccccc3n2C)-c2ccccc2CO[C@@H]1CN(C)Cc1ccc2c(c1)OCCN2C was read as CASP6 VEID inh 0, GSIS activator 14, ERAP1 HTS inh -2, SIRT5 inh 16* and FGF22 binding 0.
For CCNc1nc(NCC)nc(N(C)/N=C/c2ccco2)n1 the results were CASP6 VEID inh -1, GSIS activator 62*, ERAP1 HTS inh -5, SIRT5 inh 2 and FGF22 binding 0.
C[C@H](CO)N1C[C@H](C)[C@H](CN(C)Cc2ccccc2)Oc2ccc(NC(=O)C3CC3)cc2CC1=O was read as CASP6 VEID inh 3, GSIS activator 1, ERAP1 HTS inh -1, SIRT5 inh 0 and FGF22 binding 0.
For N#Cc1nccnc1S(=O)(=O)c1cccs1 the results were CASP6 VEID inh 0, GSIS activator 134* and SIRT5 inh -1.
For CCc1nnc(NS(=O)(=O)c2ccc(NC(=O)c3ccccc3O)cc2)s1 the results were CASP6 VEID inh 2, GSIS activator 12, ERAP1 HTS inh 2, SIRT5 inh 1 and FGF22 binding 0.
For COc1ccc(N=C2NN=C(c3c(C)[nH]c4ccccc34)CS2)cc1 the results were CASP6 VEID inh -3, GSIS activator 7, ERAP1 HTS inh -4, SIRT5 inh -3 and FGF22 binding 43*.
`COc1ccc(-n2nc(C(=O)O)cc2-c2ccccc2)cc1` gave CASP6 VEID inh -1, GSIS activator -9, ERAP1 HTS inh 1, SIRT5 inh 18* and FGF22 binding 0.
